Only some compounds are listed: those with a hit (about 11% of all), similar ones and a draw of the others.
RORgamma inh – blocks mouse ROR gamma transcriptional activity; P51450; Drosophila S2 Gal4-RORgamma UAS-luciferase reporter, 20 h; Potency, µM (top dose mostly 53.6 µM), for inactives: top-dose activity change, negative = inhibition, actives largely listed as inhibitors; 5.4% of 310,000 active; note: potency is the fitted concentration of half-maximal effect; % is set by controls: 0 for no effect and ±100 for the full control effect; nearly all actives have a fitted effect of over 60% in size
Target sequence (P51450 whole entry, looked up, the tested form may be a part): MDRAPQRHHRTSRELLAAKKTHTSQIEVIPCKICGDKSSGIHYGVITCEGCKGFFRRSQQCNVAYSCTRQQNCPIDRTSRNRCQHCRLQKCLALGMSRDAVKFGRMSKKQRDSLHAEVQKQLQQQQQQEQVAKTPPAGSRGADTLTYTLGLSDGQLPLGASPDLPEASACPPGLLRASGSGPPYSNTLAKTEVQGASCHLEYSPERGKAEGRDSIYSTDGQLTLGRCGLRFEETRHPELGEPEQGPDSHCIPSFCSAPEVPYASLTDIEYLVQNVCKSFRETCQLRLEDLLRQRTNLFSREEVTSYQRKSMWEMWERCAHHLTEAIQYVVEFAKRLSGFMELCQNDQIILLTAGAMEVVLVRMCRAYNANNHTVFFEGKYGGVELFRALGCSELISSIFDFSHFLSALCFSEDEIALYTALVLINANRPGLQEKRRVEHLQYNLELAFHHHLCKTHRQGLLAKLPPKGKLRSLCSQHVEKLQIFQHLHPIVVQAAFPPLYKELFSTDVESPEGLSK
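Luminescence from a UAS-regulated Photinus luciferase reporter in stably transfected Drosophila Schneider cells is measured; decreased signal marks ROR gamma inhibition. Fusion expression is induced by 700 uM copper sulfate for 20 hr.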
MCF10A rerep – DNA re-replication induction in MCF 10a cells | MCF 10A DNA re-replication, Hoechst nuclear intensity, 48 h | Potency, µM (doses to about 46.1 µM), for inactives: top-dose activity, positive = re-replication, hits mostly activators | 2.9% of 350,000 active | AID 624296; note: potency is the fitted concentration of half-maximal effect; % of control where 0% means no effect; nearly all actives have a fitted effect of over 50% in size
SW480 rerep – induces DNA re-replication in SW480 colon adenocarcinoma cells; SW480 DNA re-replication, Hoechst DNA content imaging, 48 h; Potency, µM (highest dose often 46.1 µM), inactives show at the top dose re-replication activation, hits mostly activators; 1.8% of 340,000 active; AID 624297; note: potency is the fitted concentration of half-maximal effect; % of control where 0% means no effect; nearly all actives have a fitted effect of over 55% in size
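Treated cells incubate 48 hr (37 C, 5% CO2), are stained 40 min with Hoechst, and nuclear fluorescence is enumerated; a rise in nuclei with high DNA signal marks re-replication.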
IL-1B inflam inh – inhibitors of inflammasome signaling (IL-1 beta secretion); 4.7% of 360,000 active; activity change, % at 57.5 µM; THP-1 LPS/ATP IL-1B secretion, AlphaLISA, 16 h; hits give low values; AID 743279; in the data active = activity change below about -50%; inconclusive = mostly about -30% to -49%; note: % is set by controls: 0 for no effect and ±100 for the full control effect
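Secreted IL-1B measured by AlphaLISA bead assay after 16 h compound exposure of THP-1 cells; compounds (final up to 57.5 uM) added 1 h before LPS (250 ng/mL) and ATP (1.25 mM) stimulation; lower signal means less secretion.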
VP16 counter – Gal4-VP16 reporter inhibition counter-screen | Drosophila S2 Gal4-VP16 UAS-luciferase, luminescence, 20 h | Potency, µM (highest dose often 53.6 µM), inactives show top-dose activity, negative = inhibition, hits mostly inhibitors | 3.5% of 310,000 active | AID 2546;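 note: Gal4-VP16 expression switched on by copper sulfate through the metallothionein promoter; potency is the fitted concentration of half-maximal effect; % is set by controls: 0 for no effect and ±100 for the full control effect; nearly all actives have a fitted effect of over 50% in size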
The depositor's hits bear a star; i = inactive; u = inconclusive; x = no result given; [ ] = another dose, or the depositor's remark. Unless noted, calls come from the whole dose curve; as a rule, active = well fitted curve in the direction sought with a large enough effect; inconclusive = small, poorly fitted or top-dose-only effect, or another doubt; inactive = no such curve, though single readings can be large; an effect the other way counts as inactive or inconclusive.

SMILES	RORgamma inh	MCF10A rerep	SW480 rerep	IL-1B inflam inh	VP16 counter
O=C(Nc1nc2ccccc2n1CCN1CCOCC1)c1ccc(Cl)cc1	0.398µM*	u	-52.0%	x	2.82µM*
CCCCCCN1C[C@@H](O)[C@H](n2cc(-c3ccc(F)cc3)nn2)C[C@@H]1c1ccccc1	x	x	x	-15.5	x
COC(=O)NC(c1cccc(C)c1)C(C(C)=O)C(=O)OC (centres undefined)	-1.3%[10 µM]	x	x	x	-8.3%[10 µM]
O=S1(=O)CC(N2CC=CC2)CN1Cc1cn(Cc2ccc(F)cc2)nn1 (centres undefined)	x	x	x	8.6	x
O=C(OCn1ncc(Cl)c(Cl)c1=O)c1ccc(F)cc1	u	x	x	x	6.31µM*
S=C1CSc2ccccc2N1	3.55µM*	-0.5%	-4.5%	2.2	7.94µM*
CC(=O)Nc1cccc(NC(=O)CSc2ncc(C(=O)Nc3ccc(F)cc3)c(=O)n2C)c1	x	u	-8.2%	-99.9*	x
Nc1nc(=S)c2ncn(C3CCCCC3)c2[nH]1	x	7.1%	-1.3%	-4.0	x
CCOC(=O)N1CCC(=NNc2ncc(C(F)(F)F)cc2Cl)CC1	7.08µM*	-0.4%	u	-13.4	u
Cc1ccc(-n2c(O)c(C=NCc3ccccn3)c3ccccc3c2=O)cc1C	10µM*	18.2%	u	-66.5*	22.4µM*
CC(CC(=O)NCCc1ccc(F)cc1)c1ccccc1 (centres undefined)	0.0%	6.9%	-5.3%	-14.2	u
COc1cccc(Nc2nc(C(N)Cc3ccc(F)cc3)cs2)n1 (centres undefined)	x	x	x	-64.4*	x
C=C1c2cccc(OC)c2O[C@H](C(=O)OCC)[C@@H]1CCC(C)C	35.8%	x	x	x	4.2%
O=C(NC1CCCC1)C(c1ccco1)N1CCC(O)(c2ccc(Cl)cc2)CC1 (centres undefined)	x	x	x	-5.8	x
COc1ccc(-c2nc3cnc(N4CCOCC4)nc3n(C[C@H]3CCCO3)c2=O)cc1	-9.0%	x	x	x	4.9%
Cc1c(C(=O)NC2CCCCC2C)oc2ccccc12 (centres undefined)	11.2µM*	10.4%	-6.5%	23.5	5.62µM*
O=C1c2ccccc2C(c2nnnn2Cc2ccccc2)N1CCc1ccc(O)cc1 (centres undefined)	x	x	x	9.9	x
Cc1cc(C)nc(NC(=S)Nc2ccc(F)cc2F)c1	0.708µM*	-32.6%	14.6%	16.2	-29.6%
O=C(Nc1nnc(CSCc2ccc(F)cc2)s1)c1cccc([N+](=O)[O-])c1	11.2µM*	u	u	26.6	20µM*
COc1ccc(NC(=O)N2CC[C@@]3(CCCN(C(=O)c4ccncc4)C3)C2)cc1	22.4%	x	x	x	-2.1%
COc1ccccc1NC(=O)COC(=O)c1c(NC(C)=O)sc(C)c1C	x	x	x	1.0	x
COc1ccc(NC2=C(NC(C)=O)C(=O)c3ccccc3C2=O)cc1	-42.3%	-1.5%	u	-5.3	-15.4%
CC(C)(C)c1cc(C(c2cccnc2)N2CCN(CCO)CC2)cc(C(C)(C)C)c1O (centres undefined)	12.6µM*	1.0%	-0.7%	-101.8*	17.8µM*
COc1cc(Br)c(-c2sc(Nc3ccccc3)n[n+]2-c2ccc(F)cc2)cc1OC	6.31µM*	-6.1%	2.2%	-13.1	-19.9%
Cc1cccc(C2=NN(c3ccc(Br)cc3)[C@@H](C(=O)N3CCOC3=O)[C@@H]2C)c1	1.8%	5.17µM*	u	u	4.9%
c1ccc(N2CCN(c3nc(-c4ccccn4)nc4ccccc34)CC2)cc1	0.282µM*	25.4%	u	-20.7	1.58µM*
Cc1cc(C(=O)N/N=C/c2cc(Br)ccc2OC(=O)c2ccccc2)n[nH]1	u	22.3%	u	165.6	2.7%[0.365 µM]
O=C(NCc1ccco1)c1ccc2nc3sc4c(c3c(=O)n2c1)CCCC4	4.47µM*	x	x	x	u
CC(CC(=O)Nc1ccc(C(N)=O)cc1)c1ccccc1 (centres undefined)	-5.0%	-2.5%	1.4%	0.0	-1.5%
Cc1[nH]n(S(=O)(=O)c2ccccc2)c(=O)c1N=Nc1cccc(Cl)c1	u	u	-18.0%	3.6	u
